Values joined by “and” are separate entries in the source; they are usually repeats but may differ in a detail not shown here. Equal values may be shown once. Screen size: about 350,000 compounds; about 5,500 (1.6%) were called active.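 The calls were made as follows: active = significant combined selectivity score with lowered wild-type GFP, culture density cut under 30%, mutant RFP and density less affected; inactive = any of these conditions unmet.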 This excerpt belongs to a sample that is enriched for actives.
Assay: reduced GFP signal of wild-type E. coli, primary screen, bacterial rRNA inhibitor project, GFP/RFP fluorescence, OD600, single point (AID 720706)
Conditions: E. coli WT GFP vs humanized-ribosome RFP mutants, 24 h; GFP signal change (wild-type ribosome): stronger effect = lower value, DMSO median 0, no signal -100; OD600 change: measured here: OD600 growth, DMSO median 0, no signal -100; RFP signal change: measured here: RFP humanized mutant strains, DMSO median 0, no signal -100, concentration not given here

Row | Structure (SMILES) | GFP signal change (wild-type ribosome) | OD600 change | RFP signal change
1 | CCCNC(=O)c1cc2c(c(-c3cccc(-c4ccc(F)cc4)c3)n1)[C@@H](CCO)N([S@](=O)C(C)(C)C)C2 | -7.84% (inactive) | -6.59% | 26.4%
2 | CCCNC(=O)N(C)C[C@H]1Oc2ncc(-c3cccc(C#N)c3)cc2C(=O)N([C@@H](C)CO)C[C@@H]1C | 6.13% (inactive) | 2.48% | 4.15%
3 | CNC(=O)C(NC(=O)c1ccccc1)=C(C)C | 10.9% (inactive) | 9.13% | -0.414%
4 | COc1ccc(NC(=O)N(C)C[C@H]2OCCCC[C@H](C)Oc3ccc(NC(=O)NC4CCCCC4)cc3C(=O)N([C@@H](C)CO)C[C@@H]2C)cc1 | 1.21% (inactive) | 2.03% | 2.63%
5 | COc1ccc(-c2nn(-c3ccccc3)cc2/C=C\C(=O)N2CCOCC2)cc1[N+](=O)[O-] | -3.42% (inactive) | 3.96% | -1.95%
6 | CS(=O)(=O)N(CC(=O)N1CCc2ccccc2C1)c1ccc(Br)cc1 | -22.4% (active) | -11% | 0.676%
7 | O=C(NCC[C@H]1CC[C@@H](NC(=O)c2cnccn2)[C@H](CO)O1)Nc1ccc(Cl)cc1 | -40.4% (inactive) | -66.2% | 9.29%
8 | COC(=O)c1c(C(=O)OC)c2n(c1C)CCS2 | -22.3% (active) | -9.31% | -5.79%
9 | C[C@@H]1CCCCO[C@H](CN(C)Cc2ccc(C(=O)Nc3ccccc3N)cc2)[C@H](C)CN([C@H](C)CO)C(=O)c2cc(N(C)C)ccc2O1 | 4.58% (inactive) | 1.72% | 2.24%
10 | CCNC(=O)Nc1ccc2c(c1)C(=O)N(C)[C@H]1CC[C@H](CC(=O)NCC3CCCCC3)O[C@@H]1CO2 | -0.861% (inactive) | -5.67% | 0.251%
11 | COc1cccc(CNC(=O)COC(=O)CN2C(=O)NC3(CCCCC3C)C2=O)c1 (configuration not stated) | 3.13% (inactive) | 0.95% | 0.493%
12 | Cc1ccc(CC2S/C(=C(/C#N)C(=O)N3CCOCC3)N(c3ccccc3)C2=O)cc1 (configuration not stated) | 7.88% (inactive) | 10.1% | -0.528%
13 | COc1ccc(S(=O)(=O)Nc2ccc3c(c2)CC(=O)N([C@@H](C)CO)C[C@H](C)[C@@H](CN(C)Cc2ccc(C(=O)O)cc2)O3)cc1 | -0.025% (inactive) | -7.85% | -0.315%
14 | O=C(O)Cc1ccc(NC(=O)Nc2cccc3ccccc23)cc1 | -0.412% (inactive) | 0.56% | -3.8%
15 | CCCNC(=O)N1C[C@H](C)[C@@H](OC)CN(C)C(=O)c2ccc(NS(=O)(=O)CC(F)(F)F)cc2OC[C@@H]1C | -0.684% (inactive) | 1.48% | -1.07%
16 | Cc1ccccc1-c1ccc2c(c1)O[C@@H](CN(C)C(=O)Nc1ccc(F)cc1)[C@H](C)CN([C@@H](C)CO)S2(=O)=O | -3.25% (inactive) | -11.6% | -1.01%
17 | COc1ccc(C#Cc2ccc([C@H]3[C@H]4CN(C(=O)c5cccnc5)CC(=O)N4[C@H]3CO)cc2)cc1 | 0.302% (inactive) | -5.28% | 2.11%
18 | Cc1ccc(S(=O)(=O)N(C)C[C@@H]2Oc3ccc(NC(=O)Cn4cnnn4)cc3CC(=O)N([C@H](C)CO)C[C@H]2C)cc1 | -0.977% (inactive) | 0.458% | -4.09%
19 | C[C@@H]1CCCCO[C@@H](CN(C)Cc2ccc(C(=O)Nc3ccccc3N)cc2)[C@H](C)CN([C@H](C)CO)C(=O)c2cc(N(C)C)ccc2O1 | 0.759% (inactive) | 1.41% | -1.39%
20 | O=C1COc2ccc(C(=O)COC(=O)C3CC(O)CN3S(=O)(=O)c3ccc(Cl)cc3)cc2N1 (configuration not stated) | -11.8% (inactive) | -8.3% | 1.61%

Row | Structure (SMILES) | GFP signal change (wild-type ribosome) | OD600 change | RFP signal change
21 | Cc1cccc(NC(=O)Nc2ccc3c(c2)OCO3)n1 | 0.76% (inactive) | 7.09% | -5.02%
22 | C[C@H](CO)N1C[C@H](C)[C@@H](CN(C)C(=O)c2ccncc2)Oc2cc(C3=CCCCC3)ccc2S1(=O)=O | -1.29% (inactive) | -9.47% | -3.74%
23 | O=C(Nc1ccc(C2CC2(Cl)Cl)cc1)c1cccc([N+](=O)[O-])c1 (configuration not stated) | -27.9% (active) | -19.1% | -6.25%
24 | O=C(C[C@H]1C[C@@H]2c3cc(NS(=O)(=O)c4ccc(F)cc4)ccc3O[C@@H]2[C@H](CO)O1)NCc1cccc(F)c1 | 0.64% (inactive) | -2.85% | 2.59%
25 | COc1ccc(CNC(=O)C[C@@H]2CC[C@H](NC(=O)c3cccc(F)c3)[C@H](CO)O2)cc1 | -0.639% (inactive) | 4.63% | 0.956%
26 | COc1ccc(S(=O)(=O)N2CCCCCC2)cc1C(=O)N(C)Cc1cccc(OC)c1OC | -11.5% (inactive) | -16.8% | 3.6%
27 | CN(C)CC#Cc1ccc([C@@H]2[C@H](CO)N3CCCCN(C(=O)NC4CCCC4)C[C@@H]23)cc1 | 5.92% (inactive) | 4.22% | 0.0255%
28 | COc1cccc(/C=C/C(=O)Nc2ccc3c(c2)OCCO3)c1 | -29.5% (active) | -2.39% | 4.27%
29 | OC[C@@H]1CN(Cc2ccc(F)cc2)C[C@H](n2cnc3c(NC4CCCC4)ncnc32)O1 | -15.1% (inactive) | -8.49% | 0.518%
30 | CCCNC(=O)Nc1ccc2c(c1)C(=O)N(C)C[C@H](OC)[C@H](C)CN(Cc1ccncc1)[C@H](C)CO2 | 1.74% (inactive) | 6.36% | -1.58%
31 | COc1ccccc1NC(=O)N1C[C@@H]2[C@H](c3ccccc31)[C@H](CO)N2CC1CCOCC1 | 0.276% (inactive) | -6.98% | 0.913%
32 | O=C(NCCc1c[nH]c2ccccc12)C1CCN(Cc2ccc(Br)cc2)CC1 | -52.8% (inactive) | -78.6% | -12.4%
33 | CC1CN(S(=O)(=O)c2ccc(C(=O)Nc3sccc3C(N)=O)cc2)CC(C)O1 (configuration not stated) | -9.92% (inactive) | 0.73% | -4.68%
34 | COc1ccc(NC(=O)Nc2ccc3c(c2)C(=O)N([C@H](C)CO)C[C@H](C)[C@@H](CN(C)Cc2ccccc2)OCCCC[C@H](C)O3)cc1 | 2.43% (inactive) | -11% | 1.05%
35 | COc1ccc2c3c(n(C)c2c1)[C@H](CO)N(C(=O)c1ccc(F)cc1)CC31CCN(C(C)=O)CC1 | -0.941% (inactive) | 9.11% | -3.57%
36 | CO[C@H]1CC[C@@H]2CCOc3c(C#N)cccc3C(=O)N(C)C[C@H](C)C(=O)N(C)C[C@H]1O2 | 3.92% (inactive) | -1.31% | -1.65%
37 | NC(=O)c1ccc(NC(=O)COC(=O)c2c3c(nc4ccccc24)/C(=C\c2ccc4c(c2)OCO4)CCC3)cc1 | 55.8% (inactive) | -19.8% | 1.2%
38 | COc1ccc(S(=O)(=O)N[C@@H]2CC[C@@H](CC(=O)N3CCC(Cc4ccccc4)CC3)O[C@@H]2CO)cc1 | 8.03% (inactive) | -22.7% | 10.2%
39 | COc1ccc(N2CCN(C(=O)CCSCc3ccccc3F)CC2)cc1 | -33% (active) | -17.7% | -1.41%
40 | O=C(C1CCOCC1)N1C[C@H]2[C@@H](c3ccccc31)[C@@H](CO)N2Cc1ccccc1 | -1.33% (inactive) | 0.79% | -0.998%

Row | Structure (SMILES) | GFP signal change (wild-type ribosome) | OD600 change | RFP signal change
41 | CS(=O)(=O)N1CCCCN2[C@@H](CO)[C@@H](c3ccc(Br)cc3)[C@@H]2C1 | 5.32% (inactive) | 1.18% | 3.67%
42 | Cc1ccccc1-n1nnnc1SCCCC(=O)c1ccc(F)cc1 | -23.1% (active) | -14.2% | -2.44%
43 | CC(C)NC(=O)N(C)C[C@H]1Oc2ncc(C#CC3(O)CCCC3)cc2C(=O)N([C@H](C)CO)C[C@@H]1C | 2.98% (inactive) | 9.89% | 0.31%
44 | COc1cccc(S(=O)(=O)N2C[C@H](O)COC[C@H]3O[C@@H](CC(=O)N4CCN(c5ccccc5)CC4)CC[C@@H]32)c1 | -6.4% (inactive) | -3.12% | 2.98%
45 | O=C(CSc1nnc(-c2ccco2)n1Cc1ccccc1)NC(=O)NCc1ccco1 | -20.4% (active) | -7.72% | 1.04%
46 | COc1ccccc1C#Cc1ccc2c(c1)O[C@@H](CN(C)Cc1cncnc1)[C@H](C)CN([C@@H](C)CO)S2(=O)=O | -12.1% (inactive) | -13.6% | 10%
47 | CC[C@]1(C(=O)OC)[C@H]2C(=O)N(Cc3ccccc3)C(=O)[C@H]2[C@H]2CN=C(SCc3ccccc3)N21 | -30.1% (inactive) | -42.8% | -8.47%
48 | CO[C@@H]1CN(C)C(=O)c2ccc(NC(C)=O)cc2OC[C@@H](C)N(CC2CC2)C[C@H]1C | 2.26% (inactive) | -1.92% | 1.24%
49 | CC(=O)N1C[C@@H]2C(c3ccccc3)[C@H](C1)N2Cc1ccc(F)cc1 (some centres not stated) | -7.42% (inactive) and -0.918% (inactive) | -6.55% and 0.0005% | 2.17% and -0.988%
50 | Cc1nn(-c2ccccc2)c(Cl)c1/C=N/NC(=O)c1nn(C)cc1[N+](=O)[O-] | -30.3% (active) | 4.85% | 0.73%
51 | CCN(CC)S(=O)(=O)c1ccc(N2CCCC2)c(NC(=O)c2ccc([N+](=O)[O-])o2)c1 | -27.2% (active) | 5.04% | 9.95%
52 | CNC[C@H]1OCCCC[C@@H](C)Oc2ccc(NS(=O)(=O)c3ccc(F)cc3)cc2C(=O)N([C@H](C)CO)C[C@H]1C | 2.84% (inactive) | 7.37% | -0.102%
53 | C[C@@H](NC(=O)C[C@@H]1CC[C@H](NC(=O)Cc2ccccn2)[C@H](CO)O1)c1ccccc1 | 1.1% (inactive) | -1.33% | 0.264%
54 | CCNC(=O)[C@H]1[C@H](CO)[C@H]2Cn3c(cccc3=O)[C@H]2N1C(=O)C1CCCC1 | 4.25% (inactive) | -2.66% | -1.17%
55 | COC(=O)C[C@@H]1CC[C@H]2[C@@H](COC[C@H](O)CN2C(=O)Nc2ccccc2OC)O1 | -0.973% (inactive) | 5.6% | 2.71%
56 | Cc1ccc(S(=O)(=O)NC(C)C(=O)NCc2ccc(Cl)cc2)cc1 (configuration not stated) | -22.7% (active) | -10.8% | -4.03%
57 | C[C@H](CO)N1C[C@H](C)[C@H](CN(C)Cc2ccncc2)Oc2ccc(NC(=O)Nc3ccc(F)cc3)cc2C1=O | 0.717% (inactive) | -2.2% | -2.45%
58 | CS(=O)(=O)N1CCCCN2[C@H](CO)[C@H](c3ccc(-c4cccc(C#N)c4)cc3)[C@H]2C1 | -2.77% (inactive) | 2.86% | 1.13%
59 | Cc1ccc(S(=O)(=O)NCCC(c2ccccc2)c2ccccc2)cc1C(=O)O | -40.5% (active) | -24.2% | -13.9%
